Source: PubChem
Mtb FBA inh – inhibitors of M. tuberculosis fructose-bisphosphate aldolase | 2.3% of 360,000 active | inhibition, % at 1 µM | purified M. tuberculosis FBA, fluorescence read-out | AID 588726;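 further: 0% = vehicle and 100% = reference inhibitor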
Target sequence (P9WQA3 whole entry, looked up): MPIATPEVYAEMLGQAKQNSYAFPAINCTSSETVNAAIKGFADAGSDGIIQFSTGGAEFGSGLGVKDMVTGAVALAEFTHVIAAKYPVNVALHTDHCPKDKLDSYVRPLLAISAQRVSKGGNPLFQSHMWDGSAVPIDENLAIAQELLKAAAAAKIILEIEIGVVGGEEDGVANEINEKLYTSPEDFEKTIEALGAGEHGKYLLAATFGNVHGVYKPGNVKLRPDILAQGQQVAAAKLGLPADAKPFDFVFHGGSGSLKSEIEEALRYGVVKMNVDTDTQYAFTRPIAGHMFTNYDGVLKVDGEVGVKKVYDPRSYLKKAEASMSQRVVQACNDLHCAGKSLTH
GDH-TPI counter-1 – counter-screen for M. tuberculosis FBA inhibitors: GDH-TPI coupled enzymes | AID 588335 | inhibition, % at 4.8 µM | 1.2% of 360,000 active | GDH-TPI coupled enzyme counterscreen, NADH absorbance; in the data active means inhibition above about 30%;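 further: 0% = DMSO wells and 100% = wells lacking the enzyme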
Vc quorum ag – inducers of Vibrio cholerae quorum light production without autoinducers. 0.16% of 350,000 active. V. cholerae BH1578 lux reporter, luminescence, 6 h. AID 588436. activation, % at 18.7 µM; in the data active means activation mostly above about 9.7%, no sharp cut-off
BioA inh – blocks M. tuberculosis BioA enzyme activity; purified M. tuberculosis BioA enzyme, plate reader; inhibition, % at 9.99 µM; 0.096% of 360,000 active; in the data active means inhibition above about 40%
Mtb FBA inh conf – confirmation of M. tuberculosis fructose-bisphosphate aldolase inhibitors; shares compounds with Mtb FBA inh; purified M. tuberculosis FBA, fluorescence read-out; AID 651616; 78% of 5,600 active; inhibition, % at 1 µM;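 further: 0% = vehicle wells and 100% = reference inhibitor wells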
GDH-TPI counter-2 – GDH-TPI inhibition counter-screen for FBA inhibitors | shares compounds with Mtb FBA inh | GDH-TPI coupled enzyme counterscreen, fluorescence | inhibition, % at 1 µM | 81% of 5,600 active; in the data active means inhibition above about 10%
Active calls of the source: *; i = inactive; · = not tested or not shown; + = active, no number. Hits are enriched below; roughly 3% of the tested compounds scored in any of these assays. Unless noted, no stated cut-off is given here; in the data, active means inhibition above about 27%; inactive means the rest.

SMILES	Mtb FBA inh	GDH-TPI counter-1	Vc quorum ag	BioA inh	Mtb FBA inh conf	GDH-TPI counter-2
Cc1cc(OCC(=O)N2C[C@H]3C[C@@H](C2)c2cccc(=O)n2C3)c2c(C)c(C)c(=O)oc2c1	39.6*	8.8	-0.6	1.2	38.5*	22.9*
COc1ccc2oc(C(=O)OCC(=O)N3CCCC3=O)c(C)c2c1	44.7*	2.1	-2.3	-0.1	73.2*	36.4*
COc1ccccc1N1CCN(C(=O)c2cc3c(=O)n4cccc(C)c4nc3s2)CC1	41.4*	14.9	-0.6	-1.3	+	180.3*
COc1cc(/C=C2\C(=O)NC(=O)N(CCc3ccc(F)cc3)C2=O)ccc1O	-0.7	28.2	-0.2	·	·	·
CCOC(=O)C/C(C)=N\Nc1nc(-c2ccccc2)cs1	68.9*	13.7	i	·	53.9*	42.0*
COc1ccc(-c2c(-c3cc(OC)cc(OC)c3)n(C)c3ccc(-c4ccc(S(N)(=O)=O)cc4)cc23)cc1	53.9*	11.9	0.5	-0.5	53.0*	46.9*
COc1ccc2oc(C(=O)OCC(=O)N3CC(C)CC(C)C3)c(C)c2c1 (stereo unspecified)	30.7*	9.1	-5.6	·	57.1*	51.0*
CC12CN3CCN(CC(C3)/C1=N/NC(N)=O)C2	1.9	0.7	-0.3	·	·	·
CSc1nsc(SC)c1CO	39.2*	-7.5	-0.4	·	2.1	-7.7
COc1cccc(-c2cc3nc(-c4ccccc4)cc(N4CCN(C(=O)c5ccoc5)CC4)n3n2)c1	62.0*	-2.8	-0.4	-0.8	151.3*	102.0*
CCCNC(=O)C[C@H]1CC[C@@H]2[C@H](COC[C@@H](O)CN2CC2CCCCC2)O1	·	·	·	-1.5	·	·
COc1cccc(-c2c(-c3cc(OC)cc(OC)c3)n(C)c3ccc(-c4ccc5cc[nH]c5c4)cc23)c1	33.7*	32.6*	i	-2.6	58.4*	42.6*
Cc1cc(OCC(=O)NCc2ccncc2)c2c3c(c(=O)oc2c1)CCC3	25.8	1.5	-0.9	-0.9	·	·
COc1ccc(-c2cc(C(=O)NCc3ccco3)c3ccccc3n2)cc1	27.9*	19.1	i	-1.1	·	+
CC(C)(C)NC(=O)c1nc2nc(-c3ccccc3)cc(C(F)(F)F)n2n1	31.8*	0.8	-0.1	3.1	90.5*	62.3*
CCOc1ccc(CN(C)C(=O)CCNC(=O)c2ccco2)cc1	4.7	-1.6	-0.2	-3.6	·	·
Nc1cc2[nH]c(=O)c3ccccc3c2cc1Br	10.9	20.6	·	·	·	·
COc1ccc2nc3c(cc2c1)c(NC(=O)C1CCCO1)nn3CC(C)C (stereo unspecified)	39.3*	11.9	3.6	-1.2	-0.7	-3.2
CCCN1C(=O)c2ccccc2NC1c1ccc(Cl)cc1 (stereo unspecified)	60.3*	11.3	i	-0.5	131.6*	106.8*
CCOC(=O)c1cnc2sc3c(n2c1=O)CCCC3	107.5*	22.6	i	0.7	53.2*	45.0*
O=C(NCC[C@H]1CC[C@@H](NS(=O)(=O)c2ccccc2)[C@@H](CO)O1)c1ccc2c(c1)OCO2	·	·	·	1.0	·	·
CCCN1[C@@H]2c3ccc(C4=CCCCC4)c(=O)n3C[C@H]1[C@H](CO)[C@H]2C(=O)N1CCc2ccccc2C1	·	·	·	-1.4	·	·
CCCCN(CC)C(=O)c1ccc(Cl)c(Cl)c1	-1.0	9.6	2.6	-0.9	·	·
O=C(C[C@H]1C[C@@H]2c3cc(NC(=O)Nc4ccccc4F)ccc3O[C@@H]2[C@@H](CO)O1)NCC(F)(F)F	·	·	·	-0.1	·	·
O=C(C[C@H]1CC[C@@H]2[C@H](COC[C@H](O)CN2Cc2ccncc2)O1)NCc1ccccc1Cl	·	·	·	-0.8	·	·
SMILES	Mtb FBA inh	GDH-TPI counter-1	Vc quorum ag	BioA inh	Mtb FBA inh conf	GDH-TPI counter-2
O=C(c1cc2c(s1)CCCC2)N1CCN(c2ccccc2)CC1	34.4*	-1.3	i	·	83.5*	66.8*
Cc1cc(=O)oc2cc(NC(=O)c3ccccc3Cl)ccc12	95.6*	22.2	i	0.9	0.0	0.3
C=CCN1N=C(/C=C/c2ccc(C)cc2)CCC1=O	5.0	21.1	i	-1.2	·	·
COc1ccc(-c2nnc(NC(=O)c3c(OC)cccc3OC)s2)cc1	1.2	27.1	i	-1.1	·	·
O=C1Nc2ccccc2O/C1=C\c1ccccc1	29.6*	16.4	-0.5	-1.2	160.0*	102.4*
Cc1ccccc1N(CC(=O)NCC1CCCO1)C(=O)C1(C)CC(=O)N=C2C=CC=CN21 (stereo unspecified)	85.9*	-1.3	2.5	·	106.1*	79.4*
Cc1ccc(-c2nc3cc(C)ccc3o2)cc1	-2.5	10.5	i	-1.5	·	·
CCCCOc1ccc(Cl)cc1CSc1n[nH]c(C)n1	2.4	-8.9	-0.4	0.0	·	·
Cc1oc2cc3oc(=O)c(CCC(=O)NCCCN4CCOCC4)c(C)c3cc2c1C	16.9	21.6	-0.4	-0.5	·	·
COc1ccccc1N1CCN(C(=O)c2cc3c(s2)CCCCC3)CC1	-4.4	-8.3	-7.7	8.7	·	·
CSc1ccc(/C=C/C(=O)OCC(=O)NC(C)C)cc1	57.9*	19.6	-0.2	·	98.2*	93.2*
COc1ccc2oc(C(=O)OC(C)C(=O)N(C)c3ccccc3)c(C)c2c1 (stereo unspecified)	30.6*	7.9	-1.0	0.6	+	+
Cc1cc(=O)oc2cc(OCC(=O)N3C[C@H]4C[C@@H](C3)c3cccc(=O)n3C4)c(Cl)cc12	8.3	12.8	-0.4	-1.2	·	·
CC(=O)/C=C(\C)Nc1ccc(-c2cnc(-c3ccccc3)o2)cc1	90.2*	19.0	i	3.2	91.1*	76.3*
Cc1c(OC(C)C(=O)NCC(O)c2ccccc2)ccc2c3c(c(=O)oc12)CCC3 (stereo unspecified)	28.8*	17.0	-0.7	·	+	+
CO[C@H]1CN(C)C(=O)c2ccc(NC(C)=O)cc2OC[C@H](C)N(Cc2ccc(F)cc2)C[C@@H]1C	·	·	·	-0.5	·	·
O=C(Cc1ccncc1)NCC[C@H]1CC[C@@H](NC(=O)C2CCCC2)[C@@H](CO)O1	·	·	·	-3.2	·	·
Cc1ccc(S(=O)(=O)N(C)C[C@H]2Oc3ccc(NC(=O)CCCN(C)C)cc3CC(=O)N([C@@H](C)CO)C[C@@H]2C)cc1	·	·	·	-0.1	·	·
C[C@@H]1CCCCO[C@@H](CN(C)CC2CC2)[C@H](C)CN([C@@H](C)CO)C(=O)c2cc(NS(C)(=O)=O)ccc2O1	·	·	·	0.2	·	·
CCCCn1c2nc3ccccc3nc2c2c(=N)oc(C)nc21	31.0*	1.7	1.4	-0.9	35.2*	25.5*
CCCOc1ccc(-c2nnc(-c3ccco3)o2)cc1	60.1*	10.9	3.0	-2.9	50.4*	36.2*
